The results in this text go back to the OligoGym collection.
Also: reference of the scale not given here.

One assay concerns the target RHOH. Put plainly: pooled miR-30 sensor sort-seq; sequence = guide strand. The settings on record: shRNA.
TTCAGGAATGAGTTATGGTTGG registered a sensor-assay potency score (higher = more potent) of -0.949.

The sequence AAGGTCTCGGAGGTGAAGCGCA yielded a sensor-assay potency score (higher = more potent) of -0.81.

TAGGCCTCCGGGAAGGTCTCGG returned a sensor-assay potency score (higher = more potent) of -0.658.

TACACTGTGGGCTTGTAGGCCT showed a sensor-assay potency score (higher = more potent) of -0.53.

The sequence AATTTCACCAATCCACTTGTTC came in with a sensor-assay potency score (higher = more potent) of -0.62. Consider TAAGGGCTGAGCACTCCAGGTA, for which the sensor-assay potency score (higher = more potent) is -0.636. Same read-out and setting: the value for TGTGTTCTCGTACACTGTGGGC was -1.21. Same read-out and setting: the value for TCCATGAAGACGTCCACCCCTG was -1.1; that for AAACACCTGCTGTACTCCCCGA was -0.993; that for TAGCACATCAGCACCACGTCTG was 0.265. Same read-out and setting: the figure for TTCTTCAAGTTCAGGAATGAGT is -0.86; for AACACCTGCTGTACTCCCCGAT it is -0.621. On to TAATTTCACCAATCCACTTGTT, for which the sensor-assay potency score (higher = more potent) was determined as 0.134. Regarding TTGACGGCAGTTCGGACGGCGC, the sensor-assay potency score (higher = more potent) was -1.65.

Turning to TTCTCGTACACTGTGGGCTTGT, the sensor-assay potency score (higher = more potent) is -0.506. On the same count and under the same terms, the figure for TCCGGGAAGGTCTCGGAGGTGA is -1.75.

The target in the next assay is RHOJ. The assay is described as above. The settings on record: shRNA.
TTTCTCTTTCATATACAGCAAA returned a sensor-assay potency score (higher = more potent) of -0.918. Turning to TCAACATCTTCTTCTCGTCGTT, the sensor-assay potency score (higher = more potent) worked out at 0.0564. Still for that read-out and setting: the figure for TTCTTCTCGTCGTTGCCCCTGC is -0.309.

For the sequence TTCTCTTTCATATACAGCAAAC, the sensor-assay potency score (higher = more potent) was -1.56. On the same count and under the same terms, the figure for TTGGCTGCCATTCTCATCCCTG is -0.433; for AACATCTTCTTCTCGTCGTTGC it is 0.438. Sequence TTGACTTTGTTTTTGATGCGAT came in with a sensor-assay potency score (higher = more potent) of -0.0639. For the sequence TTTGAGACCTTTCTGAGTCAGA, the sensor-assay potency score (higher = more potent) is -0.62. In the case of TAGCACTGTGCTCCGATCGCTT, the sensor-assay potency score (higher = more potent) was -0.602. On the same count and under the same terms, the figure for TTCTGAGTCAGAGCTGAACATT is -1.66; for ATAGTGGTCAAACACAGTGGGC it is -0.911; for TTCAACATCTTCTTCTCGTCGT it is 0.937.

Another assay addresses RIC8A. The assay is described as above. The settings on record: shRNA.
In turn, TTCACTCCCATGAACTCCGTGG had a sensor-assay potency score (higher = more potent) of 0.138. The same measure, in the same setting: the value for TTGTTCCGCAGCATCTCCCCAA was -0.652; that for TACACTCTCCTTCAGCCTGTGT was -1.16; that for TTTGAGGATCTCCATGGCCCGC was -1.76. In turn, AACATCCAGACACTTGAGGGGC yielded a sensor-assay potency score (higher = more potent) of -0.627. On to TTTCAGCTCCTGAAACAGCTGC, for which the sensor-assay potency score (higher = more potent) is -0.481. On the same count and under the same terms, the value for TTGGGCATCATCAAACGTGAAG was -0.89; that for TAGTCTCGCACATGGCATCCTG was -1.08. On the same count and under the same terms, the value for AAGAACTGGACATCGTGGGGGA was 0.415; that for TGGGCCTTCAGGAACTTCCTGG was -0.964. Same read-out and setting: the figure for TACAACATCCATGTCTGCGGAC is -0.737; for TTCTAGCACAAGAAGACCGTTG it is 0.199.
